U2OS ROS induce: ROS inducers in U2OS cancer cells, primary screen, cell-based, H2DCF-DA fluorescence; U2OS ROS induction; ROS induction (% of piperlongumine), % at 10 µM; 46,000 compounds, 2% hits; AID 624156, 2012; in the data active = ROS induction above about 79%, passing the limit was not always enough;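 note: 0% = DMSO vehicle median and 100% = reference compound median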
* = called active by the depositor. Shown is part of a subset that was picked to be rich in hits.

SMILES	U2OS ROS induce
Cc1ccc(CSc2nc3ccc(C(=O)N4CCN(c5ccccc5)CC4)cc3n2C)cc1	-11.0
C[C@H](CO)N1C[C@H](C)[C@H](CN(C)Cc2ccccc2)Oc2ncc(-c3cccc(C(F)(F)F)c3)cc2C1=O	41.9
C[C@H](CO)N1C[C@H](C)[C@@H](CN(C)Cc2ccc(Oc3ccccc3)cc2)Oc2ccc(NC(=O)Cc3ccccc3)cc2C1=O	137.9*
Cc1noc(C)c1-c1nc(CS(=O)(=O)Cc2ccc(Cl)cc2)no1	-8.3
COc1ccc(NC(=O)Nc2cc(F)cc(F)c2)cc1OC1CCCC1	-3.3
Cc1ccc(Cn2c(=O)cc(C(=O)NCc3cccs3)c3ccccc32)cc1	-6.9
Cc1ccccc1CSC(SCc1ccccc1C)=C(C#N)C(=O)NCc1ccco1	2.8
CCOC(=O)c1cnc(-c2cccs2)nc1Nc1ccc(C)cc1	-9.7
Cc1ccc(S(=O)(=O)Nc2ccc3c(c2)C(=O)N([C@@H](C)CO)C[C@H](C)[C@@H](CN(C)C(=O)Nc2ccccc2)O3)cc1	109.4*
C[C@H](CO)N1C[C@H](C)[C@H](CN(C)C(=O)Nc2ccccc2)Oc2ncc(-c3ccccc3)cc2C1=O	9.3
Cc1ccc(S(=O)(=O)N(C)C[C@H]2Oc3ccc(NC(=O)Nc4ccc(C(F)(F)F)cc4)cc3CC(=O)N([C@H](C)CO)C[C@H]2C)cc1	13.8
O=C(NCc1cccs1)c1cc(=O)n(Cc2ccc(Cl)cc2)c2ccccc12	-9.4
O=C(COc1ccccc1)NCc1nc2ccccc2n1Cc1ccc(Cl)cc1	-4.5
CCS(=O)CCSc1nc(-c2ccc(Br)cc2)cc(-c2ccccc2)c1C#N (stereo not given)	166.4*
CCOC(=O)c1c(NC(=O)c2nc3ncccn3n2)sc2c1CCC(C)C2 (stereo not given)	-6.0
COc1cc2c(cc1OC)CN(C(=O)[C@@H]1[C@H]3C(=O)O[C@H](c4ccccc4)[C@H](c4ccccc4)N3[C@H](c3ccccc3OCCO)[C@@]13C(=O)Nc1ccc(C#CCNC(N)=O)cc13)CC2	18.0
C[C@@H]1CN([C@H](C)CO)C(=O)Cc2cc(NS(=O)(=O)c3ccc(Cl)cc3)ccc2O[C@@H]1CN(C)Cc1ccc(C(F)(F)F)cc1	2.2
Cc1ccc(S(=O)(=O)Nc2cccc3c2O[C@@H](CN(C)C(=O)Nc2ccc(C(F)(F)F)cc2)[C@@H](C)CN([C@H](C)CO)C3=O)cc1	8.5
Cc1cc(C)c(S(=O)(=O)NC(C)C2C3CC4CC(C3)CC2C4)c(C)c1 (stereo not given)	2.2
O=C(O)c1c(CNC2CCCc3ccccc32)c2ccccc2n1Cc1ccc(F)cc1Cl (stereo not given)	-8.9
CCCn1c(=N)c(C(=O)NC2CCCC2)cc2c(=O)n3ccccc3nc21	18.0
C[C@H](CO)N1C[C@H](C)[C@H](CN(C)Cc2ccc(C(F)(F)F)cc2)Oc2ccc(NS(=O)(=O)c3ccccc3)cc2CC1=O	11.7
Cc1ccc(S(=O)(=O)N(CCC(=O)O)Cc2ccccc2)cc1	-1.5
C[C@H]1CN([C@@H](C)CO)C(=O)c2cc(NC(=O)Cc3ccccc3)ccc2O[C@H]1CN(C)Cc1ccccc1	-2.6
O=C(NCc1ccco1)c1ccc(Cn2c(=S)[nH]c3ccc(Br)cc3c2=O)cc1	81.2*
SMILES	U2OS ROS induce
CCSC1=C(C#N)C(=O)NC(C(C)C)S1 (stereo not given)	7.5
C[C@@H]1CN([C@@H](C)CO)C(=O)c2cc(NC(=O)c3ccncc3)ccc2O[C@@H]1CN(C)Cc1ccccc1	-21.7
CCc1cccc(OCC(=O)Nc2ccc(S(=O)(=O)Nc3nccs3)cc2)c1	3.5
CCOC(=O)C1=NNCC1C(=O)OCC (stereo not given)	-0.5
COc1ccc2c(Sc3ccc(C)cc3)c(C(=O)NCCc3ccc(OC)c(OC)c3)[nH]c2c1	6.4
CCSC1=C(C#N)C(=O)NC(CO)S1 (stereo not given)	24.9
C[C@H](CO)N1C[C@H](C)[C@H](CN(C)Cc2cccc(C(F)(F)F)c2)Oc2ncc(-c3ccc(F)cc3)cc2C1=O	50.5
C[C@H](CO)N1C[C@H](C)[C@H](CN(C)C(=O)Nc2ccccc2)Oc2ncc(-c3cccc(C(F)(F)F)c3)cc2C1=O	98.2*
Cc1cc(I)ccc1NC(=O)Cn1nc(C)c([N+](=O)[O-])c1C	5.5
C=C1C(=O)O[C@H]2C1CCC(C)=C1C(=O)C=C(C)[C@@]12O (stereo not given in full)	69.3
Cc1ccc(Cl)cc1N(CC(=O)Nc1c(F)cccc1F)S(C)(=O)=O	155.8*
COc1ccc([Si](C)(C)[C@H]2[C@H](CCn3cc(CCO)nn3)O[C@@]3(C(=O)N(Cc4ccc(N5CCC5=O)cc4)c4ccccc43)[C@@H]2C)cc1	80.0*
COc1ccc([Si](C)(C)[C@@H]2[C@@H](CCn3cc(CCO)nn3)O[C@]3(C(=O)N(Cc4ccc(N5CCC5=O)cc4)c4ccccc43)[C@H]2C)cc1	34.8
COc1ccc(-c2c(C)nn3c(N)c(-c4ccccc4)cnc23)cc1	119.6*
CCOC(=O)c1c(NC(=O)CSc2nc(C)cc(C(F)(F)F)n2)sc2c1CCCC2	-3.4
CCc1ccc(/C=c2\sc3nc(C4COc5ccccc5O4)nn3c2=O)cc1 (stereo not given)	-5.8
COc1cc(OC)cc(C(=O)Nc2ccc(OCC(=O)O)cc2)c1	-8.8
CCCc1cc(NCCc2ccccc2)n2c(nc3ccccc32)c1C#N	91.9*
Cc1ccc(SC(=O)c2c(C)noc2-c2cc(C)on2)cc1	108.6*
Cn1nnc2c(NCC(=O)C(C)(C)C)nc(Cc3ccc(Cl)cc3Cl)nc21	-23.5
CC1(C)CC2CC(C)(CN2C(=O)Nc2ccc3snnc3c2)C1 (stereo not given)	-0.9
Cn1cc(Cl)c(C(=O)N2CCc3ccccc3C2)n1	-12.7
CCn1c(O)c(C2=NC(=S)NC2=O)c2ccccc21	2.2
COc1ccc(S(=O)(=O)N(C)C[C@H]2Oc3ccc(N(C)C)cc3CC(=O)N([C@H](C)CO)C[C@H]2C)cc1	-6.2
CN(C)c1ccc(/C=C2\C(=O)Nc3ccccc32)c2ccccc12	-8.0

High-throughput results: PubChem BioAssay, Broad Institute
